Test system: Vero E6 infected with SARS-CoV-2
Assay: inhibition of SARS-CoV-2 cytopathic effect; higher = more antiviral protection, active = above 15
Conditions: 48 h

Measured: inhibition of SARS-CoV-2 cytopathic effect

OC[C@H]1O[C@@H](Oc2cc3c(O)cc(O)cc3[o+]c2-c2ccc(O)c(O)c2)[C@H](O)[C@@H](O)[C@@H]1O [kuromanin]
inactive: 1 nM -0.56% | 8.33 nM 0.72% | 100 nM -0.34% | 833.33 nM -2.36% | 10000 nM -4.26%

CCC(CC)Nc1cc(C)nc(Oc2c(C)cc(C)cc2C)c1C
inactive: 1 nM -0.56% | 8.33 nM 0.65% | 100 nM -1.28% | 833.33 nM 0.01% | 10000 nM -1.59%

CC[C@H](C)[C@H](N)C1=N[C@H](C(=O)N[C@@H](CC(C)C)C(=O)N[C@H](CCC(=O)[O-])C(=O)N[C@H](C(=O)N[C@H]2CCCCNC(=O)[C@H](CC(N)=O)NC(=O)[C@@H](CC(=O)[O-])NC(=O)[C@H](Cc3cnc[nH]3)NC(=O)[C@@H](Cc3ccccc3)NC(=O)[C@H]([C@@H](C)CC)NC(=O)[C@@H](CCCN)NC2=O)[C@@H](C)CC)CS1.[Zn+2] [bacitracin-zinc]
inactive: 1 nM 1.46% | 8.33 nM 1.2% | 100 nM 2.85% | 833.33 nM -0.14% | 10000 nM 0.15%

Cc1cc(Nc2ncnc3ccc(NC4=NC(C)(C)CO4)cc23)ccc1Oc1ccn2ncnc2c1 [tucatinib]
inactive: 1 nM -2.37% | 8.33 nM 0.54% | 100 nM -5.16% | 833.33 nM -3.64% | 10000 nM -12.7%

COc1cc2c(c(OC)c1OC)-c1ccc(OC)c(=O)cc1[C@@H](NC(C)=O)CC2 [colchicine]
inactive: 1 nM 2.74% | 8.33 nM 2.19% | 100 nM 0.8% | 833.33 nM -0.41% | 10000 nM 1.35%

Source: the supplement of paper PMC13380429
